PubChem BioAssay (EPA / NIEHS)
Activity calls are given as the source filed them. How the source made its calls: active means hit-call score of the fitted dose curve at least 0.9, where 1 is the maximum; inactive means score below 0.9.

Experiments:
Conditions in all cases: mRNA level, 48 h; actives raise or lower the signal
[1] = read-out: Intercellular Adhesion Molecule 1 (ICAM1), ICAM1 (gene 3383); assay: LTEA_HepaRG_ICAM1: Life Technologies and Expression Analysis (LTEA) Assay for Intercellular Adhesion Molecule 1 (ICAM1) using HepaRG (AID 2283507)
Summary of the method: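 Differentiated human HepaRG cells in serum-free induction medium exposed 48 h in duplicate to 8 half-log concentrations (top 100 uM, 0.5% DMSO). ICAM1 mRNA quantified by TaqMan qRT-PCR, normalized to ACTB, GAPDH and POLR2A; bidirectional fitting versus DMSO.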

[2] = read-out: Insulin-like growth factor-binding protein 1 (IGFBP1), IGFBP1 (gene 3484); assay: LTEA_HepaRG_IGFBP1: Life Technologies and Expression Analysis (LTEA) Assay for Insulin-like growth factor-binding protein 1 (IGFBP1) using HepaRG (AID 2283508)
Summary of the method: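 HepaRG cells, plated 48 h then switched to serum-free induction medium, exposed in duplicate for 48 h to 8-point half-log series from 100 uM in 0.5% DMSO. mRNA measured by qRT-PCR, normalized to ACTB/GAPDH/POLR2A; bidirectional fit versus DMSO.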

[3] = read-out: Interleukin 6 (IL6), IL6 (gene 3569); assay: LTEA_HepaRG_IL6: Life Technologies and Expression Analysis (LTEA) Assay for Interleukin 6 (IL6) using HepaRG (AID 2283509)
Summary of the method: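 Transcript levels, normalized to three housekeeping genes, were quantified by qRT-PCR after 48 h chemical treatment of HepaRG cells. Eight-point half-log series from 100 uM in 0.5% DMSO, duplicates. Fitted both directions against DMSO baseline.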

[4] = read-out: Interleukin 6 Receptor (IL6R), IL6R (gene 3570); assay: LTEA_HepaRG_IL6R: Life Technologies and Expression Analysis (LTEA) Assay for Interleukin 6 Receptor (IL6R) using HepaRG (AID 2283510);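 on AC50: TaqMan qRT-PCR signal normalized to ACTB GAPDH and POLR2A housekeeping genes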
Summary of the method: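 Cells were thawed, plated and cultured 48 h, then medium was changed to serum-free induction medium. Chemicals were added in duplicate (100 uM top, half-log steps, 0.5% DMSO) for 48 h. Lysates were analyzed by qRT-PCR for IL6R expression.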

[5] = read-out: Potassium channel subfamily K member 1 (KCNK1), KCNK1 (gene 3775); assay: LTEA_HepaRG_KCNK1: Life Technologies and Expression Analysis (LTEA) Assay for Potassium channel subfamily K member 1 (KCNK1) using HepaRG (AID 2283511)
Summary of the method: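 KCNK1 transcript measured by TaqMan qRT-PCR against three housekeeping genes, after HepaRG cells were treated 48 h with eight half-log concentrations (top 100 uM, 0.5% DMSO). Curves fitted bidirectionally relative to vehicle.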

[6] = read-out: Keratin 19 (KRT19), KRT19 (gene 3880); assay: LTEA_HepaRG_KRT19: Life Technologies and Expression Analysis (LTEA) Assay for Keratin 19 (KRT19) using HepaRG (AID 2283512)
Summary of the method: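 Differentiated HepaRG cells in serum-free induction medium, exposed 48 h in duplicate to 8 half-log concentrations up to 100 uM in 0.5% DMSO. KRT19 mRNA by qRT-PCR, normalized to ACTB, GAPDH, POLR2A; bidirectional fit vs DMSO.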

[7] = read-out: JUN Transcription Factor, JUN (gene 3725); assay: LTEA_HepaRG_JUN: Life Technologies and Expression Analysis (LTEA) Assay for JUN Transcription Factor using HepaRG (AID 2283513)
Summary of the method: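 Read-out is JUN transcript level by TaqMan qRT-PCR, normalized to ACTB, GAPDH and POLR2A, after 48 h chemical treatment of HepaRG cells. Concentration-response spanned eight half-log points up to 100 uM in 0.5% DMSO.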

[8] = read-out: Lipase C (LIPC), LIPC (gene 3990); assay: LTEA_HepaRG_LIPC: Life Technologies and Expression Analysis (LTEA) Assay for Lipase C (LIPC) using HepaRG (AID 2283514)
Summary of the method: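 LIPC expression was quantified by qRT-PCR against three housekeeping genes (ACTB, GAPDH, POLR2A). Differentiated human HepaRG cells received eight half-log doses (top 100 uM, 0.5% DMSO) in duplicate for 48 h; fitting bidirectional relative to DMSO.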

[9] = read-out: Lipoprotein lipase (LPL), LPL (gene 4023); assay: LTEA_HepaRG_LPL: Life Technologies and Expression Analysis (LTEA) Assay for Lipoprotein lipase (LPL) using HepaRG (AID 2283515)
Summary of the method: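 LPL transcript levels quantified by TaqMan qRT-PCR against three housekeeping genes after 48 h chemical treatment of HepaRG cells. Eight-point half-log series from 100 uM in 0.5% DMSO, tested in duplicate; bidirectional fitting versus vehicle.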

[10] = read-out: MicroRNA 122 (MIR122), gene 406906; assay: LTEA_HepaRG_MIR122: Life Technologies and Expression Analysis (LTEA) Assay for MicroRNA 122 (MIR122) using HepaRG (AID 2283516); further: the transcript read is the microRNA miR-122
Summary of the method: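 Human liver HepaRG cultures receive test chemicals for 48 h at eight half-log concentrations from 100 uM. Expression is quantified by qRT-PCR with ACTB/GAPDH/POLR2A normalization and fitted bidirectionally against 0.5% DMSO.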

Measured: AC50

CCOP(=O)(NC(C)C)Oc1ccc(SC)c(C)c1 (stereo not drawn)
inactive: all assays above

O=[N+]([O-])c1cc(C(F)(F)F)c(Cl)c([N+](=O)[O-])c1Nc1ncc(C(F)(F)F)cc1Cl
inactive: [1] | [5] | [7]
active: [2] 42.6 µM | [3] 73.9 µM | [4] 50 µM | [6] 26.2 µM | [8] 24.4 µM | [9] 74.1 µM | [10] 15.8 µM

CC1(C(=O)Nc2ccc(O)c(Cl)c2Cl)CCCCC1
inactive: all assays above

CNc1cnn(-c2cccc(C(F)(F)F)c2)c(=O)c1Cl
active: [2] 17.4 µM | [3] 50 µM | [6] 14.5 µM
inactive: all other assays above

COP(=O)(NC(C)=O)SC (stereo not drawn)
inactive: all assays above

COc1ccc(C(=CC(=O)N2CCOCC2)c2ccc(Cl)cc2)cc1OC
inactive: all assays above

C=C(C)[C@H]1Cc2c(ccc3c2O[C@@H]2COc4cc(OC)c(OC)cc4[C@@H]2C3=O)O1
active: [1] 2.14 µM | [2] 2.9 µM | [3] 1.44 µM | [5] 16.6 µM | [6] 0.654 µM | [7] 17.8 µM | [8] 12.7 µM | [9] 2.16 µM | [10] 1.32 µM
inactive: [4]

CCOP(=S)(Oc1cnc(C(C)(C)C)nc1)OC(C)C (stereo not drawn)
active: [4] 25.1 µM | [8] 18.8 µM
inactive: all other assays above

S=C1NCCN1
inactive: all assays above

CCOP(=S)(OCC)Oc1cc(C)nc(C(C)C)n1
active: [2] 19 µM
inactive: all other assays above

CCC(=NOC/C=C/Cl)C1=C(O)CC(C2CCOCC2)CC1=O (stereo not drawn)
inactive: all assays above

COP(=O)(OC)OC(Br)C(Cl)(Cl)Br (stereo not drawn)
active: [3] 50 µM
not listed: [10]
inactive: all other assays above

CN(C)[C@@H]1C(=O)C(C(N)=O)=C(O)[C@@]2(O)C(=O)C3=C(O)c4c(O)cccc4[C@@](C)(O)[C@H]3[C@H](O)[C@@H]12
inactive: all assays above

COP(=O)(OC)C(O)C(Cl)(Cl)Cl (stereo not drawn)
inactive: all assays above

CCC(=O)Nc1ccc(Cl)c(Cl)c1
active: [2] 50 µM | [6] 41.4 µM
inactive: all other assays above

C[Si](Cn1cncn1)(c1ccc(F)cc1)c1ccc(F)cc1
inactive: [4] | [6] | [7]
active: [1] 81.1 µM | [2] 67.7 µM | [3] 92.6 µM | [5] 50 µM | [8] 26.7 µM | [9] 50 µM | [10] 61.4 µM

N#CSCSC#N
active: [4] 68.4 µM | [6] 90.1 µM | [8] 93.7 µM | [9] 78.1 µM | [10] 65.1 µM
inactive: all other assays above

CCCCN(CC)c1c([N+](=O)[O-])cc(C(F)(F)F)cc1[N+](=O)[O-]
inactive: all assays above

CNC(=O)Oc1cccc2c1OC(C)(C)O2
inactive: all assays above

CCOP(=S)(OCC)OC(Cl)C(Cl)(Cl)Cl (stereo not drawn)
inactive: all assays above

CCCCOC(=O)[C@@H](C)Oc1ccc(Oc2ccc(C#N)cc2F)cc1
active: [9] 40.4 µM
inactive: all other assays above

CN(C)NC(=O)CCC(=O)O
inactive: all assays above

CCCOc1nn(C(=O)NS(=O)(=O)c2ccccc2C(=O)OC)c(=O)n1C
inactive: all assays above

O=C(O)c1cc(Oc2ccc(C(F)(F)F)cc2Cl)ccc1[N+](=O)[O-]
active: [9] 12.6 µM
inactive: all other assays above

CCc1cccc(C)c1N(C(=O)CCl)C(C)COC (stereo not drawn)
inactive: all assays above

CC(Oc1cccc(Cl)c1)C(=O)O (stereo not drawn)
inactive: all assays above

CCCSP(=O)(OCC)SCCC
inactive: all assays above

CC(COc1ccc(Oc2ccccc2)cc1)Oc1ccccn1 (stereo not drawn)
inactive: all assays above

CC(=NC#N)N(C)Cc1ccc(Cl)nc1
inactive: all assays above

CC(C)[C@H](C(=O)O[C@H](C#N)c1cccc(Oc2ccccc2)c1)c1ccc(Cl)cc1
inactive: all assays above

CC(C)N(C(=O)SCC(Cl)=C(Cl)Cl)C(C)C
inactive: all assays above

CSC1=N[C@@](C)(c2ccccc2)C(=O)N1Nc1ccccc1
active: [1] 34 µM | [2] 31.6 µM | [3] 33.3 µM | [4] 16.5 µM | [6] 18.7 µM | [8] 31.4 µM | [9] 26.9 µM | [10] 50 µM
inactive: [5] | [7]

CCOP(=S)(OCC)SCCSCC
inactive: all assays above

CC[C@H](C)[C@H]1O[C@]2(C=C[C@@H]1C)C[C@@H]1C[C@@H](C/C=C(\C)[C@@H](O[C@H]3C[C@H](OC)[C@@H](O[C@H]4C[C@H](OC)[C@@H](NC)[C@H](C)O4)[C@H](C)O3)[C@@H](C)/C=C/C=C3\CO[C@@H]4[C@H](O)C(C)=C[C@@H](C(=O)O1)[C@]34O)O2
active: [1] 28.9 µM | [2] 14.6 µM | [3] 21.3 µM | [4] 22.6 µM | [5] 22.5 µM | [7] 26.5 µM | [9] 12.1 µM | [10] 55.6 µM
inactive: [6] | [8]

CCc1cccc(CC)c1N(COC)C(=O)CCl
active: [2] 32.1 µM
inactive: all other assays above

CCCCOC(=O)c1ccccc1C(=O)O
inactive: all assays above

CSc1nnc(C(C)(C)C)c(=O)n1N
inactive: all assays above

Nc1nc(N)nc(NC2CC2)n1
inactive: all assays above

CCCOCC(=Nc1ccc(Cl)cc1C(F)(F)F)n1ccnc1
inactive: [5]
active: [1] 88.2 µM | [3] 85.7 µM | [4] 66.4 µM | [6] 12 µM | [7] 73.1 µM | [8] 15.8 µM | [9] 12.8 µM | [10] 17.1 µM
